Assay outcomes from PubChem BioAssay.
Imprint erasure = qHTS Assay for Compounds that Induce Erasure of Genomic Imprints; mouse ES Peg3-LacZ reporter, beta-gal luminescence, 40 h; Potency, µM (series often up to 60.7 µM), actives largely listed as activators; 110,000 tested, 0.02% active
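Imprint erasure is scored as LacZ activity from the silenced maternal Peg3 allele in feeder-free female ES cells cultured 40 h with LIF. Luminescence is normalized to in-plate negative controls and fitted to the Hill equation.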
CRE-bla Fsk = Cell signaling CRE-BLA (Fsk stim) | CHO CRE-bla reporter (cAMP response element driving beta-lactamase), forskolin EC10, beta-lactamase ratio | Potency, µM (titrated, usually from 38.2 µM), hits mostly activators | 71,000 tested, 2.5% active | AID 662, 2007; active = well fitted activation curve with a large enough effect in the signal ratio, with a control signal flat, not every such curve was filed as active; inconclusive = small, poorly fitted or top-dose-only effect, or effect the other way, or a change in a side signal; the % refers to the signal ratio
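Titrated compounds plus EC10 NKH 477 on CHO CRE-bla cells, 3 h, 37 °C. CCF4, 2 h RT. Ratio 460/530 nm → AC50.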
ERK AVP block = qHTS Assay for Inhibitors of the ERK Signaling Pathway using a Homogeneous Screening Assay; AID 995, 2007; HEK293-V1b, vasopressin-stimulated pERK AlphaScreen; Potency, µM (titrated, usually from 57.5 µM), most hits filed as inhibitors; 72,000 tested, 0.99% active; note: nearly all actives have a fitted effect of over 55% in size
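V1b-HEK293 cells; cpd 30 min 37C; 25 nM vasopressin 5 min; lyse 10 min; AlphaScreen beads 5 hr RT. Normalized to DMSO basal and 25 nM vasopressin; AC50 by Hill fit.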
IkB signaling = IkB Signaling; ABC-DLBCL IkBa-CBG/CBR dual luciferase ratio, 4 h; response scale: scaled: untreated 0%, proteasome inhibitor 100%; 110,000 tested, 0.04% active; Potency, µM (highest dose often 57.1 µM); active = well fitted curve in the direction sought with a large enough effect in the signal ratio, not every such curve was filed as active; inconclusive = small, poorly fitted or top-dose-only effect, or a change in a side signal; the % refers to the signal ratio;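 note: the direction sought is a rising ratio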
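Luminescence ratio of IκBα-fused green versus native red beetle luciferase in OCI-Ly3 cells, 4 h post-doxycycline with compound; red signal alone, scaled from basal (0%) to zero light (-100%), flagged nonspecific or cytotoxic effects.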
Each line names hits and unclear results; the compound was inactive in the other large screens. Shown is part of a subset that was picked to be rich in hits. Unless noted, calls come from the whole dose curve; as a rule, active = well fitted curve in the direction sought with a large enough effect; inconclusive = small, poorly fitted or top-dose-only effect, or another doubt; inactive = no such curve, though single readings can be large; an effect the other way counts as inactive or inconclusive.

COc1cc2c(cc1OC)C(COc1ccc(F)cc1)N(C(=O)c1ccco1)CC2 (stereo not drawn)	CRE-bla Fsk 10µM, ERK AVP block inconclusive
CCOC(=O)c1[nH]cnc1C(=O)Nc1ccccn1	CRE-bla Fsk inconclusive
CC1Cc2ccccc2N1C(=O)c1cc2c(=O)n3ccccc3nc2n1C (stereo not drawn)	CRE-bla Fsk 6.31µM
CCOC(=O)c1cc2c(=O)n3ccccc3nc2n(CC2CCCO2)c1=NC(=O)c1ccccc1C (stereo not drawn)	none (no result: CRE-bla Fsk, ERK AVP block)
CCCc1nnc(NC(=O)C(CC)Sc2nnc3c4ccccc4n(C)c3n2)s1 (stereo not drawn)	none (no result: CRE-bla Fsk, ERK AVP block)
Nc1ccc(S(=O)(=O)O)cc1	none
Cc1ccc(S(=O)(=O)C(C#N)c2nc3ccccc3nc2N2CC(C)OC(C)C2)cc1C (stereo not drawn)	CRE-bla Fsk 4µM
NC(=S)NCCCC(N)C(=O)O (stereo not drawn)	none (no result: CRE-bla Fsk, ERK AVP block, IkB signaling)
CCOC(=O)c1sc2nc(-c3ccco3)c3c(c2c1N)CC(C)(C)OC3	IkB signaling inconclusive
CCOC(=O)c1c(N)n(-c2cccc(OC)c2)c2nc3ccccc3nc12	none (no result: CRE-bla Fsk, ERK AVP block)
Cc1c(-c2ccc(F)cc2)nc(N)c(C#N)c1-c1ccco1	CRE-bla Fsk 1.58µM
CCOc1ccc(OCC)c(NC(=O)CSc2nc3c(c(=O)n(C)c(=O)n3C)n2C(C)C)c1	CRE-bla Fsk 3.98µM, ERK AVP block inconclusive, IkB signaling inconclusive
CCn1c(=O)c(C(=O)NCc2cccnc2)c(O)c2ccccc21	CRE-bla Fsk 2.51µM
CCn1c(=O)cc(OCC(=O)NCc2ccco2)c2ccccc21	CRE-bla Fsk 13µM
Cc1cccc2cc(C#N)c(NCCNS(=O)(=O)c3ccc4c(c3)OCCO4)nc12	CRE-bla Fsk 12.6µM, IkB signaling inconclusive
CCCCNC(=O)c1cc2c(-c3ccc(Cl)cc3)nn(C)c2s1	none
COCCn1c(=O)c(-c2cccs2)nc2cnc(OCc3ccccc3)nc21	CRE-bla Fsk 2.5µM (no result: Imprint erasure)
O=c1[nH]c2[nH]c(=S)[nH]c(=S)c2[nH]1	CRE-bla Fsk inconclusive
OC(CN1CCNCC1)Cn1c2ccc(Br)cc2c2cc(Br)ccc21 (stereo not drawn)	ERK AVP block inconclusive (no result: CRE-bla Fsk, IkB signaling)
CCCCCCn1c(NCC)nc2c1c(=O)[nH]c(=O)n2C	none
COc1ccc(-c2nc3cnc(N4CCN(C)CC4)nc3n(Cc3ccc(F)cc3)c2=O)cc1	CRE-bla Fsk inconclusive
Cc1ccc(S(=O)(=O)NC(CC(=O)O)c2ccccc2)cc1 (stereo not drawn)	CRE-bla Fsk 1.26µM
COC(=O)c1[nH]c2ccc(C)cc2c1NC(=O)CN1CCN(c2ccc(F)cc2)CC1	none
CCn1c(O)c(C2=NCCCC2)c2ccccc21	ERK AVP block inconclusive
COc1ccc(-c2c3c(nc4sc(C(=O)Nc5ccc(Cl)cc5)c(N)c24)CC(C)(C)CC3=O)cc1	IkB signaling inconclusive (no result: CRE-bla Fsk, ERK AVP block)
N#Cc1c(N)nc(SCc2ccccc2)c(C#N)c1-c1ccco1	CRE-bla Fsk 3.2µM, IkB signaling inconclusive
CCOC(=O)c1c(NC(=O)CC)sc(C(C)=O)c1C	CRE-bla Fsk 13µM
COc1nc(N(c2ccccc2)c2ccccc2)nc(-n2ccnc2)n1	CRE-bla Fsk 6.31µM, ERK AVP block inconclusive, IkB signaling inconclusive
CC(C)OCCCn1c(=NC(=O)c2ccncc2)c(C#N)cc2c(=O)n3ccccc3nc21	CRE-bla Fsk inconclusive
CCC(=O)[C@]12O[C@@]3(C4C(=O)OCCC41)N(Cc1ccccc1)C(C)=C(C(=O)OC)C(c1ccccc1)N3C2=O (stereo partly drawn)	none (no result: Imprint erasure, CRE-bla Fsk, IkB signaling)
COCCN(Cc1ccco1)C(=O)c1cc2c(=O)[nH]c3ccc(C)cc3c2s1	IkB signaling inconclusive (no result: CRE-bla Fsk, ERK AVP block)
Cc1cccn2c(=O)c3cc(C(=O)N4c5ccccc5CC4C)n(C)c3nc12 (stereo not drawn)	CRE-bla Fsk inconclusive
Cn1c(C(=O)N2CCc3ccccc3C2)cc2c(=O)n3ccccc3nc21	CRE-bla Fsk inconclusive
CN1CCN(c2cc3c(c4c2[nH]c2ccccc24)C(=O)CC(C)(C)C3)CC1	ERK AVP block 31.6µM, IkB signaling inconclusive
O=C(O)[C@@H]1CCCN1Cc1ccc2c(c1)OCO2	none
CCCCOc1ccccc1NC(=O)CC1Nc2ccccc2NC1=O (stereo not drawn)	CRE-bla Fsk 3.16µM
Cc1ccc2nc(N(Cc3cccnc3)C(=O)c3cccs3)sc2c1	IkB signaling inconclusive (no result: CRE-bla Fsk, ERK AVP block)
CC1=CC(C)(C)N2C(=O)C3(C(C#N)=C(N)OC4=C3C(=O)CC(C)(C)C4)c3cccc1c32 (stereo not drawn)	CRE-bla Fsk inconclusive
CCN(C(C)=O)c1nnc(CSc2nc3ccccc3s2)s1	CRE-bla Fsk 12.6µM, ERK AVP block inconclusive
O=C1C(SCCO)=C(SCCO)C(=O)c2ccccc21	CRE-bla Fsk inconclusive, ERK AVP block 16µM, IkB signaling inconclusive
C[C@@H](Cc1ccccc1)Nc1ncnc2c1ncn2[C@@H]1O[C@@H](CO)[C@H](O)[C@@H]1O	IkB signaling inconclusive (no result: Imprint erasure)
COCCNC(=O)c1cc2c(-c3ccc(Cl)cc3)nn(C)c2s1	CRE-bla Fsk 7.94µM
O=C1c2ccccc2-c2cc([N+](=O)[O-])c([N+](=O)[O-])cc21	ERK AVP block inconclusive, IkB signaling 4µM
[O-]/[N+](=N\O)c1ccccc1	none
COc1cc([C@@H](O)CO)ccc1OS(=O)(=O)O	none (no result: Imprint erasure)
Cc1cc(C)n2nc3ccccc3c2n1	CRE-bla Fsk 5.01µM
COc1cc(-c2noc(-c3cccs3)n2)cc(OC)c1OC	CRE-bla Fsk 10µM
CCCCOc1ccccc1C1CC(=O)Nc2cc(OC)c(OC)cc21 (stereo not drawn)	none (no result: CRE-bla Fsk, ERK AVP block)
c1ccc(-c2oc3ncnc(NCCCN4CCOCC4)c3c2-c2ccccc2)cc1	CRE-bla Fsk 2.51µM, ERK AVP block inconclusive, IkB signaling inconclusive
C/C(CCN1CCCc2nc(C)c(C)cc21)=N\O[C@@H](C)c1cn([C@H](CO)Cc2ccccc2)nn1	none (no result: Imprint erasure, CRE-bla Fsk, IkB signaling)
Cc1cccn2c(=O)c3cc(C(=O)N4CCN(C(=O)c5ccco5)CC4)n(C)c3nc12	CRE-bla Fsk 15.8µM
CCOC(=O)c1cc2c(=O)n3cccc(C)c3nc2n(CC2CCCO2)c1=NC(C)=O (stereo not drawn)	CRE-bla Fsk 10µM
CCNc1nc2c(c(=O)[nH]c(=O)n2C)n1CC(C)C	CRE-bla Fsk 10µM (no result: ERK AVP block)
CO[C@@H]1/C=C\CC(=O)N2CCC[C@@H]2C(=O)OC[C@@H](C)C(=O)OC[C@H]1C	none (no result: Imprint erasure, CRE-bla Fsk, IkB signaling)
Cc1sc2ncnc(SC(C)C#N)c2c1C (stereo not drawn)	CRE-bla Fsk 5.01µM
Cc1nc2cnc(Nc3ccccc3)nc2n(C)c1=O	CRE-bla Fsk inconclusive (no result: Imprint erasure)
CCOc1ccc(OCC)c(NC(=O)CSc2nc3c(c(=O)n(C)c(=O)n3C)n2CC)c1	CRE-bla Fsk 2µM
CCn1c(=O)cc(OCC(=O)NCc2ccc(C)o2)c2ccccc21	CRE-bla Fsk inconclusive
